Source: PubChem
proKLK7 act: activates the human kallikrein-7 zymogen; purified proKLK7, EDANS-DABCYL substrate fluorescence; 100% is mature enzyme control, 0% vehicle; activation, % at 7 µM; 0.9% of 370,000 active;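 active = activation above the mean of all tested compounds plus 3 SD, computed per campaign excluding outliers beyond control limits, cut at about 13% in these data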
Target sequence (P49862 whole entry, looked up): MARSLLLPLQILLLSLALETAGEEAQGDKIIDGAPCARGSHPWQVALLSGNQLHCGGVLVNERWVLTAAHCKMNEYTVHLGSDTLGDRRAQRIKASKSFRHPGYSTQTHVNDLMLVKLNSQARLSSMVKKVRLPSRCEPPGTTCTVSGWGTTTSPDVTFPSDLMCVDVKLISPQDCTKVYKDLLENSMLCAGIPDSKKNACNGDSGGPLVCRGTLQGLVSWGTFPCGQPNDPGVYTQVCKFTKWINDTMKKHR
rCAG RNA binder: binds r(CAG) RNA repeats; 1.3% of 370,000 active; inhibition, % at 3 µM; r(CAG) RNA repeat, TO-PRO-1 dye displacement fluorescence;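 active = inhibition above the plate cutoff, the mean of all test compounds on that plate plus 3 SD, cut at about 35% in these data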;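 also: 0% = DMSO alone and 100% = 100 µM mitoxantrone as full dye displacement; higher means more dye released from RNA so lower well fluorescence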
GRIN3A LBD mod: modulators (binders) of human NR3A ligand-binding domain. 2.5% of 340,000 active. NR3A LBD differential scanning fluorimetry, Tm shift; 0% = protein alone, 100% = glycine-bound protein. Tm shift relative to glycine control, % at 25 µM. AID 1259313;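 active = melting temperature shift of at least 10% of the positive control shift, at one fixed dose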
ADAM10 inh: inhibitors of human ADAM10. AID 720582. inhibition, % at 7 µM. 0.62% of 370,000 active. O14672. recombinant ADAM10, EDANS/DABCYL FRET peptide cleavage, 3 h;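 active = inhibition above a per-campaign cutoff equal to the mean of compounds falling between control-based bounds plus 3 SD, cut at about 20% in these data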;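 also: 0% = DMSO wells while the 100% control is not disclosed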
AHR activator: human AHR activation; P35869; AHR-responsive luciferase reporter cells, luminescence; activation, % at 5 µM; 2.5% of 320,000 active; in the data active = activation above about 47%;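 also: 0% = vehicle wells and 100% = reference agonist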
ADAM17 inh: inhibits human ADAM17; P78536; recombinant ADAM17, EDANS/DABCYL FRET peptide cleavage; inhibition, % at 6.95 µM; 0.83% of 370,000 active;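 active = inhibition above the mean of compounds lying between control limits plus 3 SD, set per campaign, cut at about 8.5% in these data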;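 also: 0% = DMSO-only wells as the low control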
KLK7 act conf: confirmation of human kallikrein-7 zymogen activators; shares compounds with proKLK7 act; purified proKLK7, EDANS-DABCYL substrate fluorescence; scaled: vehicle 0, mature enzyme 100; 68% of 3,200 active; activation, % at 7 µM;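 active = activation, as change over the incubation, above the mean of all tested compounds plus 3 SD, cut at about 13% in these data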
EDANS interfere: fluorescence interference counter-screen for KLK7 activators. EDANS-DABCYL substrate fluorescence interference, no enzyme, 4 h; solvent 0%, active enzyme control 100%. 80% of 3,200 active. shares compounds with proKLK7 act. activation, % at 7 µM;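 active = activation above the all-compound mean plus 3 SD, ignoring values outside control-based bounds, cut at about 4.8% in these data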;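 also: value is the 4 h activation minus the activation read at time zero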
K7 EDANS ctr: EDANS fluorescence interference in dose response, no enzyme; shares compounds with proKLK7 act; EDANS-DABCYL peptide fluorescence interference; EC50, µM; 20% of 250 active;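 active = compounds that raise the fluorescence signal in this interference counterscreen, with EC50 at or below 10 µM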;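 also: intact quenched peptide substrate alone read at 355 nm excitation and 520 nm emission; signal is fluorescence gain from T0 to T4 after four hours at room temperature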
Active calls of the source: *; i = inactive; . = no result given. Sampled rows, rich in hits. Any-hit rate of the full collection: about 7%.

SMILES	proKLK7 act	rCAG RNA binder	GRIN3A LBD mod	ADAM10 inh	AHR activator	ADAM17 inh	KLK7 act conf	EDANS interfere	others
C[C@H](NC(=O)C1CCN(C(=O)[C@@H]2CCCN2C(=O)OC(C)(C)C)CC1)C(=O)NCc1ccc(F)cc1	0.0	-7.4	.	-6.5	.	1.5	.	.
O=C(CSc1nnc(-c2cccnc2)n1Cc1ccco1)Nc1ccc(F)cc1Cl	-0.4	5.8	.	-12.3	.	-9.7	.	.
Cc1c(O)ccc2c(CN3CCN(Cc4ccccc4)CC3)cc(=O)oc12	46.0*	-1.3	-1.9	i	-0.1	i	78.2*	74.6*
COc1ccc2cc3cc(C(=O)NCCCN4CCOCC4)oc3nc2c1	48.5*	-2.7	0.0	i	4.1	i	63.9*	68.9*
O=Cc1ccc(-c2cccs2)s1	47.0*	0.5	-1.0	i	.	i	58.1*	67.3*
Clc1ccc2c(N/N=C/c3ccccc3Br)ccnc2c1	-0.5	7.5	4.1	-12.9	-1.0	-2.8	.	.
CCNc1ccc2c(Cl)cc(=O)oc2c1	24.6*	-1.9	-0.1	i	23.2	-167.5	30.2*	38.2*
N#CC12CCCCC1CC1CCCCC1(C#N)N2CCO (centres undefined)	-0.2	-3.6	-4.2	0.9	1.9	-1.9	.	.
Cc1nn(CCC(=O)NNC(=O)Nc2ccccc2F)c(C)c1[N+](=O)[O-]	0.3	0.9	.	1.6	.	0.4	.	.
O=C(O)c1ccc(NS(=O)(=O)c2cccc3cccnc23)cc1	0.3	0.5	-2.7	-7.9	-0.7	-2.9	.	.
COC(=O)c1cc(N=CC2=C(O)CC(C)(C)CC2=O)cc(C(=O)OC)c1	25.1*	-4.3	0.2	-314.2	0.2	-91.2	46.8*	45.4*
Cc1csc2nc3cc(C(N)=O)ccc3c(=O)n12	22.0*	0.8	-4.7	i	1.9	-244.4	62.7*	77.3*
CCOC(=O)c1c(C)nsc1NCc1ccccc1	-0.5	-4.3	-1.6	0.7	-1.5	-3.2	.	.
CC1(c2ccncc2)Nc2ccccc2-c2nc3ccccc3n21 (centres undefined)	57.3*	0.6	-19.6	i	31.6	i	-3.4	-1.8
CCOC(CCNC(=O)c1cc(-c2cccs2)nc2ccccc12)OCC	32.2*	-2.1	0.0	i	3.9	i	9.2	9.8*
O=c1c2cc(N3CCOCC3)ccc2[nH]c(=S)n1CCCN1CCCC1	114.2*	10.4	1.0	-144.6	4.0	-39.9	25.5*	27.4*
CCc1ccc(/C=C(\C#N)C(=O)NC2CCS(=O)(=O)C2)cc1 (centres undefined)	0.1	0.6	0.4	-2.8	2.4	-0.2	.	.
CC(=O)Nc1cc(-c2cccc(C(=O)NCCN(C)C)c2)cn2c(-c3cccc(C(F)(F)F)c3)cnc12	0.7	4.5	.	-10.8	.	-4.5	.	.
Cc1cc2c3c(ccc(C)c3n1)N=CN2c1ccccc1	61.7*	-4.0	-6.5	-371.7	16.9	-131.8	7.8	4.8*
COc1ccccc1OCCSc1nc2ccc([N+](=O)[O-])cc2s1	0.0	4.2	0.9	-2.7	35.3	3.8	.	.
CC(C)c1ccc(NC(=O)c2cc(Br)ccc2Br)cc1	-0.6	0.0	-3.7	0.1	28.5	-1.5	.	.
Cc1ncc(CO)c(/C=N/NC(=O)c2ccccc2Br)c1O	28.0*	-1.4	-1.8	i	3.6	-282.2	-88.2	-76.4
CCOc1ccc(NC(=O)c2ccc(N3CC4CC(C3)c3cccc(=O)n3C4)c(NC(=O)c3cccnc3)c2)cc1 (centres undefined)	1.5	-0.8	-0.7	-0.1	-2.3	-0.1	.	.
CC1(C)CC(=O)C2=C(C1)N(CCN1CCOCC1)C1=C(C(=O)CC(C)(C)C1)C2c1cccc(Cl)c1	25.6*	-8.5	3.3	i	1.4	-244.5	2.4	8.1*
CC[C@]12c3[nH]c4cc(-c5ccco5)ccc4c3CCN1C(=O)[C@@H](CC(=O)NC(C)(C)C)C[C@@H]2C(=O)N1CCN(C(=O)C2CC2)CC1	144.3*	9.2	-1.1	i	.	-180.8	203.4*	162.5*
SMILES	proKLK7 act	rCAG RNA binder	GRIN3A LBD mod	ADAM10 inh	AHR activator	ADAM17 inh	KLK7 act conf	EDANS interfere	others
CCOC(=O)C1CCN(C(=O)Nc2ccc3nc(C)c(C)nc3c2)CC1	23.2*	-3.0	-1.2	i	-2.7	-477.8	46.1*	53.0*
CCOc1ccc2[nH]c(SCC(=O)OC)c([N+](=O)[O-])c2c1	13.3*	-0.5	-0.9	-14.7	0.9	-4.7	18.5*	16.0*
Cc1ccc2nc(-c3ccco3)c(Cc3ccccc3C(F)(F)F)n2c1	-0.7	10.4	.	-110.5	.	-33.2	.	.
COc1ccc(-c2cc(C(F)F)n3ncc(C(=O)N4CCc5ccccc54)c3n2)cc1	0.2	3.0	-0.7	-8.2	3.1	-1.4	.	.
COc1ccc(C)cc1NC(=O)COC(=O)Cc1c[nH]c2ccccc12	0.5	3.4	.	5.1	.	2.5	.	.
CC(C)(C)N(NC(=O)Nc1cccc(F)c1)C(=O)c1ccccc1Cl	0.1	3.5	.	4.9	.	-1.6	.	.
CCOC(=O)C1CCN(S(=O)(=O)c2cccc(-c3cn4cccnc4n3)c2)CC1	27.2*	-0.8	-0.9	i	2.6	i	26.1*	-15.5	K7 EDANS ctr=>69.5
Cc1ccc2nc(-c3ccccc3N)[nH]c2c1	67.8*	-0.2	-10.0	i	15.9	i	4.0	2.8
COc1cccc(NC(=O)NNC(=O)CCc2ccc(O)c(O)c2)c1	19.1*	-3.9	-2.1	-32.8	.	-19.7	13.3*	16.3*
CC1CCCN(C(=O)c2cc3c(=O)n4ccccc4nc3s2)C1 (centres undefined)	26.2*	-3.6	0.5	i	13.5	-414.0	30.4*	33.6*
CCN(CC)CCCNC(=O)C1CCN(C(=O)c2oc3cc4sc(N(C)C)nc4cc3c2C)CC1	13.3*	-1.8	0.5	-149.1	-0.6	-52.1	11.6	9.0*
CCCc1cc(=O)oc2cc(OC(=O)CN3C(=O)NC4(CCCC4)C3=O)ccc12	61.8*	-2.5	0.3	i	-1.6	i	223.9*	192.8*
C[C@]12c3[nH]c4cc(-c5ccco5)ccc4c3CCN1C(=O)[C@@H](CC(=O)NCc1ccco1)C[C@@H]2C(=O)N1CCCCC1	84.3*	8.4	0.2	-451.1	.	-139.5	44.7*	81.8*
CCCc1cc(=O)oc2c(CN3CCN(C)CC3)c(O)ccc12	45.7*	-3.1	1.8	i	5.7	i	66.4*	74.9*
CCOCCCn1c(SCc2ccccc2)nnc1-c1ccncc1	0.1	-6.7	-1.0	0.9	2.6	-4.6	.	.
CCOc1ccc(-c2cncc3nccn23)cc1	16.6*	3.0	.	i	.	i	33.0*	35.6*
